What all share (assay): NCI-60 one-dose screen, 48 h (100 = growth as untreated, 0 = no growth, -100 = all killed)
One assay deals with SK-MEL-2 melanoma. The settings on record: 10 µM unless noted.
The subject of another assay is EKVX NSCLC. The settings on record: 10 µM unless noted.
A further assay deals with SN12C renal. The conditions noted are these: 10 µM unless noted.
A further assay concerns UO-31 renal. The settings on record: 10 µM unless noted.
The next assay concerns TK-10 renal. The conditions noted are these: 10 µM unless noted.
A further assay relates to ACHN renal. The conditions noted are these: 10 µM unless noted.
The subject of another assay is CAKI-1 renal. The conditions noted are these: 10 µM unless noted.
In a further assay the test system is A498 renal. The conditions noted are these: 10 µM unless noted.
Another assay concerns MOLT-4 leukemia. The conditions noted are these: 10 µM unless noted.
Another assay deals with SR leukemia. The settings on record: 10 µM unless noted.
Another assay relates to RPMI-8226 leukemia. The settings on record: 10 µM unless noted.
The next assay deals with OVCAR-8 ovarian. The conditions noted are these: 10 µM unless noted.
A further assay relates to OVCAR-5 ovarian. The settings on record: 10 µM unless noted.
The test system of a further assay is OVCAR-4 ovarian. The conditions noted are these: 10 µM unless noted.
The subject of the next assay is SK-OV-3 ovarian. The conditions noted are these: 10 µM unless noted.
The subject of a further assay is IGROV1 ovarian. The conditions noted are these: 10 µM unless noted.
In another assay the test system is OVCAR-3 ovarian. The settings on record: 10 µM unless noted.
A further assay concerns HS 578T breast. The settings on record: 10 µM.
In the next assay the test system is NCI/ADR-RES ovarian. The settings on record: 10 µM unless noted.
Another assay has as its system CCRF-CEM leukemia. The conditions noted are these: 10 µM unless noted.

Growth data for nine compounds are collected here from PubChem BioAssay (NCI).

Compounds without any hit were thinned out: in the full panel of roughly 83,000, 20% have a hit.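 For each line, cells grew in 96-well plates with the test compound present at a single concentration for 48 hours.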 Values without a mark were called inactive. Activity calls are given as the source filed them. Rule for the calls: active = growth percent below 10; inactive = the rest.

For the compound `COc1ccc(Nc2ncccc2C(=O)NCc2cn(Cc3cc(OC)cc(OC)c3)nn2)cc1`, the growth with SK-MEL-2 melanoma was 89.5%; in the assay on EKVX NSCLC, 92.5%; in the assay on SN12C renal, 109%; in the assay with UO-31 renal, 65.7%; in the assay with TK-10 renal, 108%; in the assay with ACHN renal, 93.8%. In addition, the growth in the assay on CAKI-1 renal is 101%; in the assay on A498 renal, 95.8%; in the assay with MOLT-4 leukemia it was 82.7%; in the assay on SR leukemia, 84.8%; with RPMI-8226 leukemia it was 99.8%; in the assay on OVCAR-8 ovarian, 97.6%. The growth with OVCAR-5 ovarian was 106%; with OVCAR-4 ovarian it was 98%; in the assay with SK-OV-3 ovarian it was 98.7%; with IGROV1 ovarian, 113%; in the assay on OVCAR-3 ovarian, 96.5%; in the assay on HS 578T breast it was 86.2%. In the assay with NCI/ADR-RES ovarian, the growth was 89.7%.
As to `CCc1oc2ccccc2c1C(=O)c1cc(I)c(O)c(I)c1`, the growth in the assay on SK-MEL-2 melanoma was 1.14% (active); in the assay with EKVX NSCLC it was 84.5%; in the assay with SN12C renal, 46.4%; with UO-31 renal it was 80%; with TK-10 renal, 87.7%; in the assay with ACHN renal, 72.9%. The growth with CAKI-1 renal is 45.9%; in the assay on A498 renal it was 98.2%; with CCRF-CEM leukemia, 66.2%; with MOLT-4 leukemia, 32.5%; in the assay on RPMI-8226 leukemia, 55.2%; with OVCAR-8 ovarian, 56.7%. For the same compound, the growth in the assay with OVCAR-4 ovarian is 71%; in the assay on SK-OV-3 ovarian, 105%; in the assay with IGROV1 ovarian, 50.5%; in the assay on OVCAR-3 ovarian, 13.6%; in the assay with HS 578T breast, 49.2%; with NCI/ADR-RES ovarian, -6% (active).
For `COC(=O)c1cc2oc(/C=N/NC(=O)c3cc4oc(-c5cccc(C(F)(F)F)c5)cc4[nH]3)cc2n1Cc1ccccc1`, the growth in the assay with SK-MEL-2 melanoma was 107%; in the assay with EKVX NSCLC, 117%; in the assay on SN12C renal, 104%; with UO-31 renal, 91.5%; in the assay with TK-10 renal, 86.3%; in the assay on ACHN renal, 106%. In addition, the growth in the assay on A498 renal was 85.8%; in the assay on CCRF-CEM leukemia, -26% (active); in the assay with MOLT-4 leukemia it was 77.8%; with SR leukemia, 33%; with RPMI-8226 leukemia it was 85.6%; in the assay with OVCAR-8 ovarian, 75.2%. Moreover, the growth with OVCAR-5 ovarian is 107%; in the assay with OVCAR-4 ovarian, 104%; in the assay on SK-OV-3 ovarian, 110%; in the assay with IGROV1 ovarian, 89.6%; in the assay on OVCAR-3 ovarian, 111%; in the assay on HS 578T breast, 87.5%. For the same compound, the growth in the assay on NCI/ADR-RES ovarian is 97.9%.
As to `CC(C)c1ccc(Cn2ccc3c4c(N)nc(NC5CC5)nc4ccc32)cc1`, the growth in the assay on SK-MEL-2 melanoma is -82.6% (active); with EKVX NSCLC, -84.2% (active); in the assay with SN12C renal it was -91.5% (active); in the assay with UO-31 renal, -99% (active); in the assay with TK-10 renal it was -97.2% (active); in the assay on ACHN renal, -98.9% (active). Also, the growth in the assay on A498 renal was -82.3% (active); with CCRF-CEM leukemia, -16.3% (active); in the assay on MOLT-4 leukemia, -42.8% (active); in the assay with SR leukemia, -45.8% (active); with RPMI-8226 leukemia, -54.7% (active); in the assay on OVCAR-8 ovarian it was -77.8% (active). For the same compound, the growth with OVCAR-5 ovarian was -85.9% (active); with OVCAR-4 ovarian, -37.4% (active); in the assay on SK-OV-3 ovarian, -87.2% (active); in the assay with IGROV1 ovarian it was -87.4% (active); in the assay on OVCAR-3 ovarian it was -87.6% (active); in the assay with HS 578T breast, -57.1% (active). Besides, the growth in the assay with NCI/ADR-RES ovarian was -74.4% (active).
With `Cc1c(C)c(C)c([N+](=O)[O-])c([N+](=O)[O-])c1C`, the growth in the assay on SK-MEL-2 melanoma is 103%; with EKVX NSCLC, 90.7%; with SN12C renal, 98.7%; in the assay with UO-31 renal, 81.8%; with TK-10 renal, 91.3%; in the assay with ACHN renal it was 98.9%. Besides, the growth in the assay with CAKI-1 renal is 90.8%; in the assay on A498 renal, 67.9%; in the assay with CCRF-CEM leukemia, 121%; in the assay on SR leukemia, 99.8%; with RPMI-8226 leukemia it was 119%; in the assay with OVCAR-8 ovarian, 102%. Further, the growth in the assay on OVCAR-5 ovarian is 84.5%; with SK-OV-3 ovarian it was 111%; in the assay on IGROV1 ovarian, 122%; with OVCAR-3 ovarian it was 98.5%; in the assay with HS 578T breast, 96.5%; in the assay on NCI/ADR-RES ovarian it was 99.4%.
Regarding `O=C1c2ccccc2C(=O)c2c1oc1ccc3ccccc3c21`, the growth in the assay on SK-MEL-2 melanoma is 101%; in the assay on EKVX NSCLC, 72.6%; with SN12C renal, 83.2%; in the assay with UO-31 renal, 61%; in the assay with TK-10 renal, 169%; in the assay with ACHN renal it was 79.4%. Also, the growth in the assay on A498 renal is 88.5%; in the assay on CCRF-CEM leukemia it was 94.8%; in the assay with MOLT-4 leukemia, 104%; in the assay with SR leukemia it was 60.8%; in the assay on RPMI-8226 leukemia, 75.9%; in the assay on OVCAR-8 ovarian, 88.2%. The growth in the assay with OVCAR-5 ovarian is 130%; with OVCAR-4 ovarian, 34.1%; in the assay on SK-OV-3 ovarian, 114%; in the assay with IGROV1 ovarian it was 80.2%; with OVCAR-3 ovarian, 39.4%; with HS 578T breast, 85.7%. Also, the growth with NCI/ADR-RES ovarian is 79.4%.
As to `CCCCCCCCCCCCCCCC1=NCC[N+]1(CCO)CCO`, the growth in the assay on SK-MEL-2 melanoma was 85.2%; with EKVX NSCLC, 72.3%; in the assay with SN12C renal, 67%; in the assay on UO-31 renal, 42.1%; in the assay with TK-10 renal it was 66.6%; in the assay with ACHN renal it was 67.1%. Also, the growth in the assay on CAKI-1 renal is 79.5%; in the assay with A498 renal, 86.8%; with MOLT-4 leukemia, 43%; with OVCAR-8 ovarian it was 37%; with OVCAR-5 ovarian it was 43.1%; with OVCAR-4 ovarian, 61.4%. Also, the growth in the assay with SK-OV-3 ovarian was 95.1%; with IGROV1 ovarian, -16% (active); in the assay on OVCAR-3 ovarian it was 86.6%; with HS 578T breast, 75.2%; with NCI/ADR-RES ovarian it was 71.1%.
Regarding `COc1cc(-c2n/c(=C\c3c(O)[nH]c4cc(Cl)ccc34)cc3c2=Nc2ccccc2-3)cc(OC)c1OC`, the growth in the assay on SK-MEL-2 melanoma is 72.9%; in the assay on EKVX NSCLC, 64.1%; in the assay on SN12C renal it was 78.4%; in the assay with UO-31 renal it was 74.9%; in the assay with TK-10 renal, 63%; in the assay on ACHN renal, 59.6%. Further, the growth with CAKI-1 renal was 69.1%; with A498 renal, 94.5%; in the assay on MOLT-4 leukemia, 70.6%; in the assay with SR leukemia, 36.8%; with RPMI-8226 leukemia, 84.6%; in the assay on OVCAR-8 ovarian it was 59.3%. Also, the growth in the assay on OVCAR-5 ovarian was 102%; with OVCAR-4 ovarian, -1.32% (active); in the assay on SK-OV-3 ovarian, 59.4%; in the assay on IGROV1 ovarian it was 25.2%; in the assay with OVCAR-3 ovarian, 58.1%; in the assay with HS 578T breast, 50%. Further, the growth with NCI/ADR-RES ovarian is 84.1%.
Turning to `COc1ccc(-c2cn(-c3cccc(C(=O)/C=C/c4ccc(O)c(OC)c4)c3)c(=O)[nH]2)cc1`, the growth was 30% in the assay on SK-MEL-2 melanoma; 40.8% in the assay on EKVX NSCLC; 14.2% with SN12C renal; 19% in the assay with UO-31 renal; 35.6% with TK-10 renal; -47.8% (active) in the assay on ACHN renal. The growth in the assay with CAKI-1 renal is 24.6%; in the assay with CCRF-CEM leukemia, 9.57% (active); with MOLT-4 leukemia, 5.6% (active); in the assay with SR leukemia it was 7.01% (active); with RPMI-8226 leukemia, -40.4% (active); in the assay on OVCAR-8 ovarian, 11.7%. In addition, the growth is 33% in the assay with OVCAR-5 ovarian; 33.6% with OVCAR-4 ovarian; 53.6% in the assay with SK-OV-3 ovarian; -32.8% (active) in the assay with IGROV1 ovarian; -1.7% (active) in the assay on OVCAR-3 ovarian; 12.7% in the assay with NCI/ADR-RES ovarian.
